# Laboratory results: PubChem BioAssay (NCATS)
# Where “and” joins values, the source holds several entries; their conditions need not be identical. Equal entries are not always repeated. Results filed as inconclusive are left out. Values without a mark were called inactive. Calls of active or inactive are those of the source. Calls come from the whole dose curve; as a rule, active = well fitted curve in the direction sought with a large enough effect; inconclusive = small, poorly fitted or top-dose-only effect, or another doubt; inactive = no such curve, though single readings can be large; an effect the other way counts as inactive or inconclusive.
# What was measured:
# [1] = molecular target: Cellular tumor antigen p53 (Homo sapiens) (UniProt P04637); assay: Primary qHTS for small molecule compounds that upregulate eGFP-tagged delta133p53alpha (in N-terminal) cells. (AID 2060322); details: NCI-H358 eGFP-delta133p53alpha fluorescence, 24 h; activation: stronger effect = higher value; note: nearly all actives have a fitted effect of over 75% in size; note: potency is the fitted concentration of half-maximal effect;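 for activation: series mostly up to about 56 µM; 0% = DMSO vehicle and 100% = reference activator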
# Sequence of Cellular tumor antigen p53 (Homo sapiens) (P04637 whole entry, looked up): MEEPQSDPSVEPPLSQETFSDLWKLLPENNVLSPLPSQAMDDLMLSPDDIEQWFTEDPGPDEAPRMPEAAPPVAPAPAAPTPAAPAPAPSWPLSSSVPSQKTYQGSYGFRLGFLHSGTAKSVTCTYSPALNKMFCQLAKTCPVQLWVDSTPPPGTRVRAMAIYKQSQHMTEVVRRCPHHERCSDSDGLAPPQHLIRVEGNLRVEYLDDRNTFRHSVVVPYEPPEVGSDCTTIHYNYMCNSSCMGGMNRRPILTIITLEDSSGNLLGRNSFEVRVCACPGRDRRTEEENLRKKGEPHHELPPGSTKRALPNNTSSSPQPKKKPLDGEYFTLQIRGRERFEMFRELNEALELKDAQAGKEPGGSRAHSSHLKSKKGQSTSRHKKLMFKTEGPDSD
# Summary of the method: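 NCI-H358 cells pre-induced 24 h with 10 ng/ml doxycycline to express N-terminal eGFP-delta133p53alpha, then dosed 24 h at 37C without doxycycline; fixed, Hoechst-stained, GFP intensity by laser scanning cytometry, normalized to DMSO (0%) and 57.5 uM 5-azacytidine (100%).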
# [2] = molecular target: Aldehyde dehydrogenase, mitochondrial (Homo sapiens) (UniProt P05091); assay: qHTS for Inhibitors of the Aldehyde Dehydrogenase Family (ALDH2) Primary screen (AID 2061308); note: nearly all actives have a fitted effect of over 55% in size; note: potency is the fitted concentration of half-maximal effect
# [3] = molecular target: Retinaldehyde dehydrogenase 3 (Homo sapiens) (UniProt P47895); assay: qHTS for Inhibitors of the Aldehyde Dehydrogenase Family (ALDH1A3) Confirmatory screens (AID 2061311); note: nearly all actives have a fitted effect of over 60% in size; note: potency is the fitted concentration of half-maximal effect
# [4] = molecular target: Retinaldehyde dehydrogenase 3 (Homo sapiens) (UniProt P47895); assay: qHTS for Inhibitors of the Aldehyde Dehydrogenase Family (ALDH1A3) Validation screen (AID 2061312); note: nearly all actives have a fitted effect of over 45% in size; note: potency is the fitted concentration of half-maximal effect
# [5] = molecular target: Retinal dehydrogenase 2 (Homo sapiens) (UniProt O94788); assay: qHTS for Inhibitors of the Aldehyde Dehydrogenase Family (ALDH1A2) Confirmation screens (AID 2061314); note: nearly all actives have a fitted effect of over 65% in size; note: potency is the fitted concentration of half-maximal effect
# [6] = molecular target: Retinaldehyde dehydrogenase 3 (Homo sapiens) (UniProt P47895); assay: qHTS for Inhibitors of the Aldehyde Dehydrogenase Family (ALDH1A3) Primary screen (AID 2061315);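 note: plate controls were DMSO vehicle for no effect and reference inhibitor for full effect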
# [7] = molecular target: Aldehyde dehydrogenase 1A1 (Homo sapiens) (UniProt P00352); assay: qHTS for Inhibitors of the Aldehyde Dehydrogenase Family (ALDH1A1) Confirmatory screens (AID 2061316); note: potency is the fitted concentration of half-maximal effect; nearly all actives have a fitted effect of over 65% in size
# [8] = BET inhibitor-based combinations targeting novel dependencies in MECOM-rearranged (r) AML: SET-2 cell line (AID 2202231); details: SET-2 AML cells viability, CellTiter-Glo luminescence, 48 h; viability: stronger effect = lower value, series mostly up to about 46 µM;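 note: plate controls were DMSO treated cells for no effect and wells without cells for full effect; nearly all actives have a fitted effect of over 35% in size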
# Summary of the method: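 A 48 hr incubation preceded viability reading by CellTiter-Glo, with 15 min room-temperature development. Dose series had 11 points; normalization used DMSO and empty wells; AUC was computed and mean-centered per line as Z-AUC.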
# [9] = BET inhibitor-based combinations targeting novel dependencies in MECOM-rearranged (r) AML: UCSD-AML1 cell line (AID 2202235);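 note: series mostly up to about 46 µM; plate controls were DMSO vehicle wells for no effect and blank wells for full effect; nearly all actives have a fitted effect of over 40% in size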
# Summary of the method: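 Each compound is tested in an 11-point concentration series against 500 seeded cells/well for 48 hr. The luminescent viability signal is normalized to DMSO and blank wells, then reduced to AUC and a cell-line-centred Z-AUC.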
compound,measurement,setting,value
CC1CCC2C(C(=O)O)=COC(O[C@@H]3O[C@H](CO)[C@@H](O)[C@H](O)[C@H]3O)C12 (stereo partly specified),activation,[1],-3.57%
same,Potency,[2],inactive
OC[C@H]1O[C@@H](Oc2cc(O)cc(-c3cc4ccc(O)cc4o3)c2)[C@H](O)[C@@H](O)[C@@H]1O,activation,[1],13.4%
same,Potency,[2],inactive
same,Potency,[3],12.3 µM (active)
CN(CCCNC(=O)c1ccc2nc3c(c(Cl)c2c1)CCCC3)Cc1ccccc1,activation,[1],20.5%
same,Potency,[2],inactive
same,Potency,[3],8.96 µM (active)
same,Potency,[4],inactive
same,Potency,[5],7.12 µM (active)
same,Potency,[6],inactive
same,Potency,[7],8.96 µM (active)
CC(=O)N[C@H]1[C@H](O[C@H]2CC[C@@]3(C)C(CC[C@]4(C)C3CC=C3C5CC(C)(C)CC[C@]5(C(=O)O)[C@H](O[C@@H]5O[C@H](CO)[C@@H](O)[C@H](O)[C@H]5O)C[C@]34C)C2(C)C)O[C@H](CO[C@@H]2OC[C@H](O)[C@H](O)[C@H]2O[C@@H]2OC[C@@H](O)[C@H](O)[C@H]2O)[C@@H](O)[C@@H]1O (stereo partly specified),activation,[1],-9.16%
same,Potency,[2],inactive
O=C(O[C@H]1[C@@H]2C[C@@H]3OC[C@](O)([C@@H]1Cl)[C@H]2C(O[C@@H]1O[C@H](CO)[C@@H](O)[C@H](O)[C@H]1O)O3)c1ccc(O)c(O)c1 (stereo partly specified),activation,[1],-22.1%
same,Potency,[2],inactive
Cc1nn(C)c2c1C(c1ccc(C(F)(F)F)cc1)C(C#N)=C(N)O2 (stereo unspecified),activation,[1],-5.25% and 36.9%
same,Potency,[2],inactive
same,Potency,[3],inactive
same,Potency,[4],6.31 µM (active)
same,viability,[8],87.6%
same,Potency,[9],inactive
COc1ncc(Nc2ncc([C@@H](C)N3CCN(S(C)(=O)=O)CC3)cc2-c2nc(C)nc(N)n2)cc1F,activation,[1],21%
same,Potency,[2],inactive
same,Potency,[3],10 µM (active)
same,Potency,[4],inactive
same,Potency,[6],inactive
CC(=O)c1c(C)cc2cccc(O)c2c1O[C@@H]1O[C@H](CO)[C@@H](O)[C@H](O)[C@H]1O,activation,[1],-2.29%
same,Potency,[2],inactive
same,Potency,[3],3.12 µM (active)
same,Potency,[5],inactive
O=C(/C=C/c1ccc(O)c(O)c1)O[C@H]1[C@@H]2C=CO[C@@H](O[C@@H]3O[C@H](CO)[C@@H](O)[C@H](O)[C@H]3O)[C@@H]2[C@@]2(CO)O[C@@H]12,activation,[1],22.3%
same,Potency,[2],inactive
COc1cc(C2OCC3C(c4ccc(OC5OC(CO)C(O)C(O)C5O)c(OC)c4)OCC23)ccc1O (stereo unspecified),activation,[1],-24.4%
same,Potency,[2],inactive
C[C@]1(C2CCCC2)Cc2cc(OCC(=O)O)c(Cl)c(Cl)c2C1=O,activation,[1],-3.67%
same,Potency,[2],inactive
COc1cc([C@H]2OC[C@]3(OC(C)=O)[C@@H](c4ccc(O[C@@H]5O[C@H](CO)[C@@H](O)[C@H](O)[C@H]5O)c(OC)c4)OC[C@H]23)ccc1O,activation,[1],-3.82%
same,Potency,[2],inactive
CC1=C(CCC(C)O[C@@H]2O[C@H](CO)[C@@H](O)[C@H](O)[C@H]2O)C(C)(C)CCC1=O (stereo partly specified),activation,[1],-16.8%
same,Potency,[2],inactive
COc1cc(C(=O)O)ccc1OC1OC(CO)C(O)C(O)C1O (stereo unspecified),activation,[1],10.7%
same,Potency,[2],inactive
CC1CC=C2C1CC1(O)C(=O)CC2(C)C1(C)CO (stereo unspecified),activation,[1],3.82%
same,Potency,[2],inactive
CCCC/C=C\CCCCCc1cc(=O)c2ccccc2n1C,activation,[1],-0.893%
same,Potency,[2],8.91 µM (active)
same,Potency,[3],inactive
same,Potency,[5],6.97 µM (active)
same,Potency,[6],inactive
CC(=O)c1c(C)cccc1O[C@@H]1O[C@H](CO)[C@@H](O)[C@H](O)[C@H]1O,activation,[1],13%
same,Potency,[2],inactive
C=C1CCC2C(C)(COC3OC(COC(=O)CC(=O)O)C(O)C(O)C3O)CCCC2(C)C1CCC1=CCOC1=O (stereo unspecified),activation,[1],8.4%
same,Potency,[2],inactive
NC(=O)c1ccc(OCC2NC(=O)C3CCCN3C2=O)cc1 (stereo unspecified),activation,[1],-12.2%
same,Potency,[2],inactive
O=C(OC[C@H]1O[C@@H](Oc2ccccc2CO)[C@H](O)[C@@H](O)[C@@H]1O)c1ccccc1,activation,[1],7.63%
same,Potency,[2],inactive
O=C(OC[C@H]1O[C@@H](Oc2ccccc2COC(=O)C2(O)C=CCCC2O)[C@H](O)[C@@H](O)[C@@H]1O)c1ccccc1 (stereo partly specified),activation,[1],-15.3%
same,Potency,[2],inactive
O=C(/C=C/N1C[C@@H]2C[C@@H]1CN2c1ccccn1)c1ccccc1O,activation,[1],-4.33%
same,Potency,[2],inactive
C=C1CC2OC(=O)C(=C)C2C(O)/C=C(\C)CCC1O (stereo unspecified),Potency,[1],26.9 µM (active)
same,Potency,[2],inactive
COC(=O)C1=CO[C@@H](O[C@@H]2O[C@H](CO[C@@H]3O[C@H](COC(=O)/C=C/c4cc(OC)c(O)c(OC)c4)[C@@H](O)[C@H](O)[C@H]3O)[C@@H](O)[C@H](O)[C@H]2O)[C@@H]2C(CO)=CC[C@H]12,activation,[1],-14.3%
same,Potency,[2],inactive
